# Measured values: the supplement of paper PMC10681739
# Biological target: RUNX1 (UniProt Q01196)
# Assay: RUNX1 binding intensity (PBM fluorescence) in presence of ETS1, normalised to RUNX1-only experiment (arbitrary fluorescence units); higher = stronger binding
# Conditions: RUNX1 concentration 2 nM; ETS1 concentration 25 nM
# Method: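 Cooperative gcPBM on 36-bp genomic probes with neighbouring ETS1 and RUNX1 sites. Recombinant human RUNX1 (2 nM) was incubated alone or with ETS1 (25 nM) and detected with anti-RUNX1 antibody plus Alexa488 secondary. Values are medians over 4 replicate spots; the RUNX1+ETS1 data were normalised to the RUNX1-only data. The probes sit in constant array flanks that are not printed.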
# 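Note: Full-length recombinant human ETS1 or RUNX1 bound to double-stranded 36-bp genomic probes on microarrays, detected by protein-specific primary antibody and Alexa488 secondary, spot fluorescence as median of four replicate spots.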
# Sequence of RUNX1 (Q01196 whole entry): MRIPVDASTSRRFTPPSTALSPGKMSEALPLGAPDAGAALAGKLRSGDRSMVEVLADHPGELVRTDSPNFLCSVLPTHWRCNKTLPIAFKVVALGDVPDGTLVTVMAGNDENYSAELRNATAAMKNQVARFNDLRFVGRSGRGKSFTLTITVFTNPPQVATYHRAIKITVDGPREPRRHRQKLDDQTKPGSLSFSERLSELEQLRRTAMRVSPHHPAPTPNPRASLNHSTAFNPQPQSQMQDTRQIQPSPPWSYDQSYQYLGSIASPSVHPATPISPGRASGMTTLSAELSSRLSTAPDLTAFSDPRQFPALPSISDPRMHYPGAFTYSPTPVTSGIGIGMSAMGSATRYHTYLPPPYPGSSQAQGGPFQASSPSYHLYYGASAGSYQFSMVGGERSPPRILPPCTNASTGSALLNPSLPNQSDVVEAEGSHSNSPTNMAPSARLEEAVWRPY
row,Sequence,RUNX1 binding intensity
1,AGAAGGCGCCGGAAGTGGTCCCGCAGAGGCGGGGTG,2500
2,ACACAAACAGGAAGTGTTTGTGGTCCCTGCCTTTAG,1590
3,TGGGGAGGCAGGAAACGGGCCTTGTGGTTGGGGGGT,1020
4,CTAGCCAGGAAGATAAAGAAGAAACCACCAAAGAGA,834
5,ATGGCGGAGCGGAAGTCCCAGCCACAACGCGAAAAG,1370
6,CCAGAGCACATCCTACACGCACCACAACCTGAAAAC,1470
7,TGGCTTGTTTCCGGTTCCTCTGTGGCGCCGTTCTCG,2890
8,ACGTCAGCATCCGCCGGGCTCGCGGTAAGGTGTGAG,1280
9,AGACTCCATCCGCCATGTTGGATGCCGCAGATTCGC,1050
10,GAAGGCGGTTCCGGTTCGCGGCGGTTCCCGGGTTTT,1820
11,GCAGGCGGAGCTTGAGGAAACCGCAGATAAGTTTTT,10200
12,GTGCAGACAGGAAATAGCTGCTCTGCGGCAGCCCGA,1070
13,AGGACACAGACAGGAAACCCGCAGGCTTTGTTTTTT,1470
14,CGGCTGTTTTCCAGGATGTTGTGGTCATGGCGGTGT,4090
15,AACAGCTTCCGGCACGGGGGCTGTGGTTGTGTTGGA,1530
16,CACTTCCGGGTCGTCAGCTCAGTTCTGCGGTTTCTG,12800
17,AACAGCACACAGGAAGTTACCGCTGAAGCAAAGGAG,1250
18,CTGCGAGCTCAGAACGGAAACCACAGCAACTACCGT,1550
19,GCCGCCTCTTCCTGTGTTGCAAACCACAGGTCCACC,4540
20,CAGTTTATCCTGTGAGAGCCTTGTGGTTCCTACTAA,859

row,Sequence,RUNX1 binding intensity
1,AGGACCTAACACTCAGGAAGTGGTCAACCTTGCTGC,1420
2,AGCCACGGACTTCCGCCTACAGGTCGCCGCAGGTCC,1700
3,ATCAAACCCCAGGATATGTTGGTTTTGTAGGTTGTC,629
4,AACTGGGCGGAAAGAACGGCTAACCGCAAGCTGCCG,23900
5,AGAGGCAGTTCCGGGGTGGGAACCGCGCGGAGCTTT,1220
6,TATGGCGGGCAGGAAGTGCGGGTGCGCGCCTGCGCA,1360
7,CATGGTGGTGACGCAGGATGTGGTGGTGGTGTAGAA,937
8,AAGACACCAACGCTCGGAAACCGCCAGACACCAACG,916
9,CCCTTCCGCGTGGGTTGCACCTGCTAACCACAGAGC,1600
10,TGCCACATCCTGCCCCTCCCCAGGTCTAACCACCAA,3360
11,AATGCAGCATTTCCTCTCCAGTTCACCACAGGCCCC,2420
12,GCGCAAAGCCGGAAGGAGGGGTTTGCGGCTGGGGAG,1360
13,GAAGCTCCCCAAACAGGATGTGGTTAGGGAGAGGGG,4090
14,CTCACTCATCTGACTTCCTGCGGTTTACGACAACAG,17400
15,TACAATTCGCACCGGAACTTGCGGCCCGGCTTCATT,963
16,GGCCTCGGCCACATCCGGGTTCCACCGCAGATTCGG,6490
17,TACGTCACTTCCGGGCCGCCGTCCTGCGGGCAAGGG,2270
18,GAGGGACAGGATGCCGCCAGGAACCACAAGAGCTTC,1300
19,TACAGCTTCCTTCACCCCACTTGTGGCCTGGGTTAC,913
20,CCGATTTCCCCGGACGTGGTGAGACCGCGCTTCGTC,1280
